Results published in PubChem BioAssay AID1159580 (chemical genetic matrix, 2015).
Among all 5,500 compounds or so, about 2,000 (36%) were called active. Another 18% or so got no clear call; they are omitted. Cut-off read from the data, not from the text of the source: active = normalized growth mostly below about 0.91 (no sharp cut-off); inconclusive = no clear call, values can overlap the other calls; inactive = mostly above about 0.92. Some of the results follow.

Test: chemical genetic growth profiling, strain panel (AID 1159580);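 note: tested at 20 µM; growth read once vehicle control cultures reached saturation at 30 °C; 1 = growth at the plate median or of vehicle wells; lower values mean less growth of the strain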
Settings: growth OD

Measured: normalized growth

CC(C)NC[C@H](O)COc1cccc2ccccc12
inactive: S. cerevisiae deletion strains, locus YJR066W, strain TOR1, hits give low values 0.996 | S. cerevisiae deletion strains, locus YKL009W, strain mrt4, hits give low values 1.03 | S. cerevisiae deletion strains, locus YKL068W, hits give low values 1.01 | S. cerevisiae deletion strains, locus YKL085W, strain MDH1 (second series), hits give low values 0.999 | S. cerevisiae deletion strains, locus YKL085W, strain MDH1, hits give low values 0.999 | S. cerevisiae deletion strains, locus YKL160W, strain elf1, hits give low values 0.992 | S. cerevisiae deletion strains, locus YKR001C, strain vps1, hits give low values 1.04 | S. cerevisiae deletion strains, locus YKR026C, strain gcn3, hits give low values 0.978 | S. cerevisiae deletion strains, locus YKR091W, strain srl3, hits give low values 0.99 | S. cerevisiae deletion strains, locus YLL001W, strain dnm1, hits give low values 0.98 | S. cerevisiae deletion strains, locus YLL026W, hits give low values 0.98 | S. cerevisiae deletion strains, locus YLL041C, strain sdh2, hits give low values 0.997 | S. cerevisiae deletion strains, locus YLR027C, strain aat2, hits give low values 0.987 | S. cerevisiae deletion strains, locus YLR039C, strain RIC1, hits give low values 1.05 | S. cerevisiae deletion strains, locus YLR058C, strain SHM2, hits give low values 1.01 | S. cerevisiae deletion strains, locus YLR102C, strain apc9, hits give low values 1.02 | S. cerevisiae deletion strains, locus YLR113W, strain HOG1, hits give low values 1 | S. cerevisiae deletion strains, locus YLR221C, strain rsa3, hits give low values 0.991 | S. cerevisiae deletion strains, locus YLR258W, strain gsy2, hits give low values 0.985 | S. cerevisiae deletion strains, locus YLR262C, strain YPT6 (second series), hits give low values 0.974 | S. cerevisiae deletion strains, locus YLR262C, strain YPT6, hits give low values 1.02 | S. cerevisiae deletion strains, locus YLR268W, strain sec22, hits give low values 1.01 | S. cerevisiae deletion strains, locus YLR320W, strain mms22, hits give low values 0.973 | S. cerevisiae deletion strains, locus YLR330W, strain CHS5, hits give low values 1.01 | S. cerevisiae deletion strains, locus YLR342W, strain FKS1 (second series), hits give low values 0.963 | S. cerevisiae deletion strains, locus YLR342W, strain FKS1, hits give low values 0.986 | S. cerevisiae deletion strains, locus YLR357W, strain rsc2, hits give low values 0.978 | S. cerevisiae deletion strains, locus YLR370C, strain arc18, hits give low values 0.999 | S. cerevisiae deletion strains, locus YLR371W, strain rom2, hits give low values 1.03 | S. cerevisiae deletion strains, locus YLR384C, strain iki3, hits give low values 0.963 | S. cerevisiae deletion strains, locus YLR418C, strain cdc73, hits give low values 1.02 | S. cerevisiae deletion strains, locus YML016C, strain PPZ1, hits give low values 1 | S. cerevisiae deletion strains, locus YML032C, strain rad52, hits give low values 0.997 | S. cerevisiae deletion strains, locus YML120C, strain ndi1, hits give low values 1 | S. cerevisiae deletion strains, locus YML124C, strain tub3, hits give low values 1.02 | S. cerevisiae deletion strains, locus YMR058W, strain fet3, hits give low values 0.995 | S. cerevisiae deletion strains, locus YMR078C, strain ctf18, hits give low values 1.03 | S. cerevisiae deletion strains, locus YMR125W, strain sto1, hits give low values 0.966 | S. cerevisiae deletion strains, locus YMR129W, hits give low values 0.988 | S. cerevisiae deletion strains, locus YMR205C, strain PFK2, hits give low values 0.971 | S. cerevisiae deletion strains, locus YMR223W, strain ubp8, hits give low values 1.06 | S. cerevisiae deletion strains, locus YMR231W, strain pep5, hits give low values 0.988 | S. cerevisiae deletion strains, locus YMR263W, strain SAP30, hits give low values 1.01 | S. cerevisiae deletion strains, locus YMR307W, strain GAS1, hits give low values 1.06 | S. cerevisiae deletion strains, locus YNL067W, strain RPL9B, hits give low values 1.03 | S. cerevisiae deletion strains, locus YNL071W, strain lat1, hits give low values 0.997 | S. cerevisiae deletion strains, locus YNL183C, strain NPR1, hits give low values 0.995 | S. cerevisiae deletion strains, locus YNL209W, strain ssb2, hits give low values 0.987 | S. cerevisiae deletion strains, locus YNL233W, strain BNI4, hits give low values 1.02 | S. cerevisiae deletion strains, locus YNL248C, strain rpa49, hits give low values 0.989 | S. cerevisiae deletion strains, locus YNL250W, strain rad50, hits give low values 1.04 | S. cerevisiae deletion strains, locus YNL271C, strain bni1, hits give low values 1.02 | S. cerevisiae deletion strains, locus YNL298W, strain CLA4, hits give low values 1.01 | S. cerevisiae deletion strains, locus YNL307C, strain MCK1, hits give low values 1.02 | S. cerevisiae deletion strains, locus YNL322C, strain KRE1 (second series), hits give low values 0.977 | S. cerevisiae deletion strains, locus YNL322C, strain KRE1, hits give low values 1.01 | S. cerevisiae deletion strains, locus YNR049C, strain mso1, hits give low values 0.989 | S. cerevisiae deletion strains, locus YNR052C, strain pop2, hits give low values 1.01 | S. cerevisiae deletion strains, locus YOL012C, strain htz1 0.826 | S. cerevisiae deletion strains, locus YOL147C, strain pex11, hits give low values 1.02 | S. cerevisiae deletion strains, locus YOR001W, strain rrp6, hits give low values 0.994 | S. cerevisiae deletion strains, locus YOR061W, strain CKA2, hits give low values 1 | S. cerevisiae deletion strains, locus YOR069W, strain VPS5, hits give low values 1.01 | S. cerevisiae deletion strains, locus YOR070C, strain gyp1, hits give low values 0.998 | S. cerevisiae deletion strains, locus YOR080W, strain dia2, hits give low values 0.977 | S. cerevisiae deletion strains, locus YOR083W, strain WHI5, hits give low values 1.01 | S. cerevisiae deletion strains, locus YOR106W, strain vam3, hits give low values 0.997 | S. cerevisiae deletion strains, locus YOR136W, strain idh2, hits give low values 1.03 | S. cerevisiae deletion strains, locus YOR144C, strain elg1, hits give low values 1.02 | S. cerevisiae deletion strains, locus YOR184W, strain ser1, hits give low values 1.03 | S. cerevisiae deletion strains, locus YOR231W, strain MKK1, hits give low values 1.02 | S. cerevisiae deletion strains, locus YOR265W, strain rbl2, hits give low values 0.988 | S. cerevisiae deletion strains, locus YOR270C, strain vph1, hits give low values 1.03 | S. cerevisiae deletion strains, locus YOR290C, strain snf2, hits give low values 0.988 | S. cerevisiae deletion strains, locus YOR316C, strain cot1, hits give low values 1.03 | S. cerevisiae deletion strains, locus YPL051W, strain arl3, hits give low values 0.993 | S. cerevisiae deletion strains, locus YPL055C, strain LGE1, hits give low values 1.02 | S. cerevisiae deletion strains, locus YPL078C, strain atp4, hits give low values 1.01 | S. cerevisiae deletion strains, locus YPL106C, strain sse1, hits give low values 0.98 | S. cerevisiae deletion strains, locus YPL240C, strain hsp82, hits give low values 0.999 | S. cerevisiae deletion strains, locus YPL241C, strain CIN2, hits give low values 1.01 | S. cerevisiae deletion strains, locus YPL256C, strain CLN2, hits give low values 1.07 | S. cerevisiae deletion strains, locus YPR119W, strain clb2, hits give low values 1.03 | S. cerevisiae deletion strains, locus YPR141C, strain kar3, hits give low values 1.02 | S. cerevisiae deletion strains, locus YPR163C, strain tif3, hits give low values 1.02 | S. cerevisiae deletion strains, locus YPR167C, strain met16, hits give low values 1.03 | S. cerevisiae deletion strains, strain wtn01, hits give low values 1.01 | S. cerevisiae strains, strain wild type, hits give low values 1.01
